SKKanGAS inh: blocks kanamycin growth of S. pyogenes SKKanGAS strain. BacTiter-Glo, 6 h. inhibition, % at 7.5 µM. 300,000 compounds, 1.3% hits. AID 1662;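 active = mean replicate score, as percent of positive control median, at least 50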;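 note: strain carries kanamycin resistance gene driven by streptokinase promoter and grows in 40 µg/ml kanamycin; loss of luminescence reflects streptokinase promoter inhibition or plain growth inhibition; 0% = median of DMSO wells and 100% = positive control at its reference dose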
Mdm2-MdmX inh: human Mdm2/MdmX binding inhibition. O15151+Q00987. SaOS-2 split-luciferase Mdm2/MdmX complementation, luminescence. inhibition, % at 8 µM. 330,000 compounds, 3% hits. AID 485346;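 active = inhibition of at least 50% at 8 µM in the primary screen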
CSC inhib: cancer stem cell inhibition; inhibition, % at 7.5 µM; 300,000 compounds, 1.1% hits; cancer stem cell-like cells viability, luminescence; in the data active = inhibition above about 75%; tested in HMLE shEcad cells
MPTP inh: blocks calcium-induced mitochondrial swelling; isolated mouse mitochondria, Ca2+ swelling absorbance, 30 min; inhibition, % at 10 µM; 360,000 compounds, 1.4% hits;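 active = inhibition of 50% or more, scaled per plate between neutral and stimulator controls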;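 note: 0% = DMSO wells given calcium and 100% = 1 mM EGTA wells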
NR3A LBD binder: modulates the human NR3A ligand-binding domain | NR3A LBD differential scanning fluorimetry, Tm shift; 0% = protein alone, 100% = glycine-bound protein | Tm shift relative to glycine control, % at 25 µM | 340,000 compounds, 2.5% hits | AID 1259313;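 active = melting temperature shift of at least 10% of the positive control shift, at one fixed dose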
Beta cell apopt: blocks beta cell apoptosis. AID 435005. INS-1E cytokine-induced death, ATP luminescence, 48 h; percent of positive-control rescue, neutral wells zero. 300,000 compounds, 0.8% hits. protection from apoptosis, % (no concentration beside the values);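 active = Every replicate reaches about 75%, or at least half do and their mean reaches it too, limit read from the data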;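 note: 0% = cytokine-treated negative control wells and 100% = positive control rescue; higher means more ATP so stronger rescue from cytokine killing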
The depositor's hits bear a star; ? = inconclusive; nt = no result shown. Most compounds without a hit are left out; they make up all but 6.9% or so of the library.

SMILES	SKKanGAS inh	Mdm2-MdmX inh	CSC inhib	MPTP inh	NR3A LBD binder	Beta cell apopt
CCOC(=O)CSc1ccc(C(=O)NCCCN2CCOCC2)cc1[N+](=O)[O-]	-4	22	-19	-1	2	-5
CCOC(=O)C(=O)NC12CC3CC(CC(C3)C1)C2	-1	22	-16	6	11*	-9
O=c1c2ccccc2sn1-c1cccc(Cl)c1	nt	nt	nt	25	nt	nt
O=C(CCC(=O)Nc1cc(C(F)(F)F)ccc1Cl)N/N=C\c1cc([N+](=O)[O-])ccc1O	103*	49	16	5	5	40
Cc1ccc(C(=O)C[n+]2ccc3ccccc3c2)cc1	8	17	0	0	0	3
O=C(CC1CC2CCC1C2)Nc1nc(-c2ccccn2)cs1 (stereo not drawn)	76*	22	-1	-2	-3	14
C=CCn1c(C)nnc1SCC(=O)Nc1cc(S(=O)(=O)N2CCCC2)ccc1Cl	nt	16	nt	-1	-1	nt
Cc1nn(Cc2c(F)c(F)c(F)c(F)c2F)c(C)c1NC(=O)c1cccc(COc2ccccc2Cl)c1	12	-22	10	-2	0	12
COC(=O)c1ccc(N=NN2CCCCCC2)cc1	1	-161	11	0	17*	3
O=S(=O)(Nc1ccccc1Cl)c1ccc(NS(=O)(=O)c2cccs2)cc1	4	25	-3	-3	-9	-6
O=C(O)c1cccc2c(-c3ccccc3)c(-c3ccccc3)[nH]c12	59*	3	41	12	-8	-5
O=C(CSc1nnc(COc2ccccc2)o1)Nc1ccc(F)cc1	-10	12	-1	2	-8	-5
COC(=O)c1ccc(COC(=O)C(CCSC)NC(=O)COc2ccccc2)cc1 (stereo not drawn)	-3	12	-6	1	22*	nt
COc1cc2c(cc1NC(=O)CSc1nnc(Cc3cccs3)n1C)oc1ccccc12	-1	21	-9	-9	-5	-13
NC(=S)n1[nH]c(-c2ccc([N+](=O)[O-])cc2)c(N=Nc2ccccc2[N+](=O)[O-])c1=O	nt	nt	nt	44	-2	nt
Cc1nn(Cc2cccc(F)c2)c(C)c1NC(=O)c1ccc(COc2ccccc2Cl)cc1	33	49	101*	-1	-2	16
Cc1ccc(C(=O)NCCNC(=O)COc2ccccc2Cl)cn1	2	-16	-1	0	-2	-3
CCCCCC(=O)N=Nc1c(O)[nH]c2ccc([N+](=O)[O-])cc12	0	13	8	3	30*	3
O=C(Nc1ccc(S(=O)(=O)Nc2cnc3ccccc3n2)cc1)c1cccc(OC(F)F)c1	17	3	-3	0	11*	-2
O=C1OCCN1C(=O)[C@H]1[C@H](c2ccc(F)cc2)C(c2cccc(Cl)c2)=NN1c1ccccc1	nt	19	nt	-1	16*	nt
COc1ccccc1NC(=O)Nc1ccc(NC(=O)c2ccccc2O)cc1	37	-2	nt	0	32*	nt
Cc1ccc(C(=O)Nc2ccccc2C(=O)O)cc1S(=O)(=O)Nc1ccc(Br)cc1	36	22	17	20	6	-1
CCOC(=O)c1c(CSc2ccccc2)n(C)c2cc(Br)c(OCC(O)CNC(CO)(CO)CO)cc12 (stereo not drawn)	3	nt	100*	-1	-2	-1
CC(C)Nc1nc(Oc2cccc(Cl)c2Cl)cc(C(F)(F)F)n1	?	27	46	7	-3	1
Cc1ccc(C2CC(c3ccc(C)cc3)n3nc(N)nc3N2)cc1 (stereo not drawn)	10	10	nt	0	2	103*
SMILES	SKKanGAS inh	Mdm2-MdmX inh	CSC inhib	MPTP inh	NR3A LBD binder	Beta cell apopt
COc1ccc(Br)cc1CN(C)CC(=O)NCc1ccc(F)cc1	3	21	12	0	0	98*
Cc1ccc(OCCC(=O)NNC(=O)c2ccc(Br)cc2)cc1	nt	13	-10	0	1	-4
Cc1cccc2c1-c1sc(C(=O)Nc3nccs3)cc1CO2	46	-43	18	1	-5	1
CN(N=Cc1ccccc1)C(=S)Nc1ccccc1	nt	nt	nt	2	nt	nt
O=c1c2ccccc2oc2cc(Br)ccc12	nt	nt	nt	-1	13*	nt
Cc1c(C2Nc3ccccc3C(=O)N2O)cnn1C (stereo not drawn)	-3	15	-14	2	611*	1
CCOC(=O)/C(=N\Nc1cc(C(F)(F)F)ccc1Cl)N(CC)CC	21	15	3	9	15*	-6
O=C(/C=C/c1cn(-c2ccccc2)nc1-c1ccccc1)Nc1ccc(C(=O)O)cc1	50*	9	10	8	-2	0
CC(C)C[C@H]1CN=C(Nc2ccccc2)N1CCc1ccc(F)cc1	nt	29	1	1	-3	90*
Nc1nc2ccc([N+](=O)[O-])cc2[nH]1	-2	31	-3	-1	0	nt
CC1(C)COCN1S(=O)(=O)c1ccc(C(=O)Nc2nnc(-c3ccc(Cl)s3)o2)cc1	101*	15	44	nt	-5	nt
COc1ccc(/C=C/C(=O)c2ccc(O)cc2)cc1COc1ccc(F)cc1	14	46	97*	17	nt	8
CCn1c(=O)c(C(=O)NCc2ccc(F)cc2)c(O)c2ccccc21	23	29	20	2	-4	-8
Nc1ccc(-c2nc3c(ccc4ccccc43)[nH]2)cc1	14	-1	7	1	11*	-1
Cc1cccc2sc(N(CCN(C)C)C(=O)c3cc(Cl)sc3Cl)nc12	-11	6	nt	1	11*	-6
Cc1ccc(CNCC(=O)Nc2cccc(S(=O)(=O)NC3=NCCCCC3)c2)cc1	-3	7	-4	2	-2	-6
CCOC(=O)COc1ccc(Br)cc1/C=C/c1[nH]c(=O)[nH]c(=O)c1[N+](=O)[O-]	11	30	56	0	161*	-4
Cn1c(SCC(=O)Nc2sccc2C(N)=O)nc2ccccc2c1=O	nt	7	18	1	35*	-3
NC(=O)CCC(NC(=O)c1ccc(Cl)cc1)C(=O)NCCc1ccc2c(c1)OCCO2 (stereo not drawn)	nt	-2	nt	0	1	nt
COc1ccc(Cl)cc1C(=O)OCC(=O)c1ccc[nH]1	nt	-8	nt	-1	1	-1
Cc1ccc(-n2ncc3c(N4CCCC4)ncnc32)c(C)c1	1	-9	-6	-1	-4	nt
COc1cccc(C2c3c(oc4ccc(Cl)cc4c3=O)C(=O)N2c2cc(C)on2)c1OC (stereo not drawn)	6	29	nt	0	11*	13
COc1ccccc1CNC(=O)Cn1c(=O)oc2cc(S(=O)(=O)N3CCCC3)ccc21	-2	2	12	-2	-1	-6
Cc1ccc(CNC(=O)C2CCCN2S(=O)(=O)c2ccc(Cl)cc2)cc1 (stereo not drawn)	0	11	-2	2	-2	-5

From PubChem BioAssay
